# Compound activity (PubChem BioAssay)
# Only some compounds are listed: those with a hit (about 2.2% of all), similar ones and a draw of the others.
# KLF5 inh: inhibitors of KLF5 expression. hit rate 0.23% among 290,000. DLD-1 KLF5 promoter-luciferase reporter, luminescence. inhibition, % at 5 µM;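 active = inhibition above a per-plate limit of that plate's mean compound inhibition plus 3 SD, cut at about 60% in these data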;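 note: 0% = DMSO wells and 100% = LY294002 at 200 µM; higher means less KLF5 promoter-driven luciferase light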
# BaF3 tox: counter-screen for JAK2V617F inhibitors: parental Ba/F3 viability inhibitors; CellTiter-Glo ATP luminescence; hit rate 1.1% among 220,000; AID 1486; inhibition, % at 5.6 µM;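 active = inhibition above a per-campaign cutoff, the mean inhibition of all tested compounds plus 3 SD, cut at about 27% in these data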;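 note: 0% = DMSO wells and 100% = JAK Inhibitor I control wells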
# aSyn UTR inh: 5' untranslated region of α-synuclein, MLPCN primary screen; hit rate 0.82% among 300,000; alpha-synuclein 5'UTR reporter, inhibitor activity; inhibition, % (tested at 7.5 µM); in the data active = inhibition above about 60%;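 note: H4 neuroglioblastoma cells stably carrying SNCA 5'UTR luciferase fusion; 0% = DMSO wells and 100% = positive control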
# APP 5UTR inh: APP translation inhibition; inhibition, % at 2 µM; hit rate 0.82% among 190,000; AID 1285; SH-SY5Y APP 5'UTR-luciferase reporter, luminescence;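 active = inhibition above a set limit, derived from the sample mean plus 3 SD, cut at about 45% in these data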
# IEC-6 tox: counter-screen for KLF5 inhibitors: cytotoxicity in IEC-6 cells. IEC-6 cytotoxicity, luminescence viability. inhibition, % at 5 µM. hit rate 0.78% among 290,000. AID 1825;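 note: 0% = plate median of test compound wells and 100% = cytotoxic reference compound wells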
# Ba/F3 V617F tox: reduce viability of Ba/F3 cells dependent on JAK2V617F. Ba/F3 EpoR-JAK2V617F viability, ATP luminescence. AID 1446. hit rate 1.1% among 220,000. inhibition, % at 5.6 µM;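 active = inhibition above the campaign mean plus 3 SD over all tested compounds, cut at about 24% in these data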;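 note: cytokine-independent growth of Ba/F3 cells driven by EpoR plus mutant JAK2; 0% = DMSO-treated cells and 100% = JAK inhibitor I control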
# IEC-6 cytotox cf: IEC-6 cytotoxicity, confirmation assay. IEC-6 rat intestinal epithelial viability, luminescence. hit rate 63% among 1,900. AID 1907. inhibition, % at 5 µM. shares compounds with IEC-6 tox;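 note: 0% = vehicle and 100% = reference cytotoxic drug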
# Starred values were filed as active, the others as inactive; ? = inconclusive; nt = no result given. Cut-off read from the data, not from the text of the source, unless noted: active = inhibition above about 22%; inactive = the rest.
SMILES,KLF5 inh,BaF3 tox,aSyn UTR inh,APP 5UTR inh,IEC-6 tox,Ba/F3 V617F tox,IEC-6 cytotox cf
O=[N+]([O-])c1cc([N+](=O)[O-])c2oc(-c3ccccc3)c(Br)c2c1O,1,nt,15,nt,29*,nt,8
Cc1cc(NCc2ccccn2)n2ncc(-c3ccc(Cl)cc3)c2n1,-14,0,-97,nt,29*,-2,30*
CCCCn1c(N)c(N(CC(C)C)C(=O)c2ccc(Br)s2)c(=O)[nH]c1=O,-22,nt,-8,nt,1,nt,nt
Cc1cccc(NC2=NC(C)(C)N=C(N)N2)c1,20,101*,98*,4,77*,99*,70*
Cn1c2ccccc2c2cc(C(=O)NNC(=O)CCl)sc21,12,1,-7,-7,27*,22,17
Cc1onc(-c2ccccc2Cl)c1C(=O)NCc1ccc(F)cc1,-13,nt,1,nt,-2,nt,nt
Cc1ccc(NC(=O)c2nsc(Cl)c2Cl)cc1,-131,-3,-113,nt,24*,2,-4
CN(c1ccccc1)S(=O)(=O)c1ccc(NC(=O)c2nc(S(C)(=O)=O)ncc2Cl)cc1,23,nt,16,nt,95*,nt,3
Cc1cc(Cl)n2c(nc3ccccc32)c1C#N,17,29*,89*,90*,77*,76*,37*
Cc1ccc2c(CNCc3ccccc3)cc(=O)oc2c1,40,nt,-65,nt,28*,nt,29*
Cc1ncc(CN2CCC(CO)(Cc3ccccc3)CC2)s1,-34,5,-11,-6,1,3,nt
COc1ccc(CN(C)C(=O)c2oc3ccccc3c2CSC)cc1F,-36,nt,-5,nt,1,nt,nt
O=C(NC1CCSc2ccccc21)c1cccc(S(=O)(=O)N2CCOCC2)c1 (stereo not given),nt,nt,9,nt,nt,nt,nt
CCOC(=O)Nc1cc(=O)c2ccccc2o1,35,60*,-19,-11,44*,69*,23*
Cc1cc(NC(=O)CCC(=O)N(c2ccccc2)C(C(=O)NC2CCCC2)c2ccccc2C)no1 (stereo not given),4,nt,40,nt,-6,nt,nt
CN1/C(=C\C(=O)Nc2ccc(Cl)cc2)C(C)(C)c2ccccc21,-42,4,-7,-30,-2,1,nt
O=C(N/N=C\c1ccccc1F)c1ccc(-c2ccccc2)cc1,-61,nt,nt,nt,3,nt,nt
COC(=O)c1ccc(NC(=O)c2nc(S(=O)(=O)Cc3cccc(C)c3)ncc2Cl)cc1,14,nt,?,nt,43*,nt,14
Cc1c(Cl)c([N+](=O)[O-])nn1Cc1ccc(C(=O)Nc2ccc(Cl)cn2)o1,-24,8,-7,8,10,3,nt
COc1ccc2[nH]c3c4c(ccc3c2c1)C(=O)C=CC4=O,-22,8,nt,nt,57*,46*,10
O=C(Cc1ccc(S(=O)(=O)N2CCOCC2)s1)Oc1ccc(F)cc1,nt,nt,6,nt,nt,nt,nt
Brc1ccc(-c2csc(-c3c[nH]c4ccccc34)n2)cc1,-22,1,-183,-38,2,2,nt
OC(CNCCc1ccccc1)COc1ccc(OCC(O)CNCCc2ccccc2)cc1 (stereo not given),-25,9,107*,nt,26*,8,42*
CC(C)c1cc(C(=O)N2CCCC(N3CCN(c4ccc(F)cc4)CC3)C2)no1 (stereo not given),-7,nt,14,nt,-4,nt,nt
O=C(Nc1ccc(S(=O)(=O)N2CCCC2)cc1)Nc1ccc(F)cc1F,-39,nt,-4,nt,2,nt,nt
SMILES,KLF5 inh,BaF3 tox,aSyn UTR inh,APP 5UTR inh,IEC-6 tox,Ba/F3 V617F tox,IEC-6 cytotox cf
CCc1nnc(SCC(=O)Nc2nc(C)c(C(=O)N(C)C)s2)n1CC,-43,nt,2,nt,-1,nt,nt
CCC1=Nc2cc(C(=O)NCC3CCCO3)ccc2Sc2ccc(Cl)cc21 (stereo not given),19,6,-74,nt,35*,5,38*
COc1c(Cl)cccc1-c1cn2ccccc2n1,-105,7,-57,nt,9,8,nt
COc1ccc2[nH]c(=O)cc(C(=O)O)c2c1,-17,2,-5,-17,5,-2,nt
CC(C)c1ccc(NC(=O)CCc2ccccc2)cc1,-64,nt,-389,nt,29*,nt,52*
CN(CCOc1ccc(Cl)cc1)C(=O)c1cc([N+](=O)[O-])ccc1N1CCOCC1,nt,nt,7,nt,nt,nt,nt
C=CCn1cc(C(=O)NCCOC)c(=O)c2cc(S(=O)(=O)N3CCCCCC3)ccc21,-16,nt,2,nt,24*,nt,19
C[C@@H](C(=O)Nc1nc(-c2ccccn2)cs1)N1C(=O)C2CCCCC2C1=O (stereo not given in full),-41,0,9,nt,-1,-3,nt
C/C(=N\NC(=O)c1ccc(N/N=C(\C)c2ccc(O)cc2)cc1)c1ccc(O)cc1,-14,-1,-59,nt,1,-2,nt
CN(C)CCN(C(=O)c1cccs1)c1nc2cc3c(cc2s1)OCCO3,-35,nt,-106,nt,3,nt,nt
O=C(Nc1cccnc1)c1ccco1,-8,6,-13,26,-4,1,nt
COc1cc(C(=S)N2CCN(c3cccc(Cl)c3)CC2)ccc1O,9,9,5,6,28*,3,14
COc1ccc(N(CC(=O)N2CCN(c3ccccc3F)CC2)S(=O)(=O)c2ccc(C)cc2)cc1,-47,nt,0,nt,-5,nt,nt
O=C(Nc1ccc(N2CCOCC2)cc1)Nc1ccc2nc(-c3ccco3)c(-c3ccco3)nc2c1,-21,14,112*,-12,23*,21,37*
C#CC[N+]1(CC#Cc2ccccc2)CCOCC1,-14,12,-33,8,-2,3,nt
Cc1ccc(OCc2cc(C(=O)N(C)CCc3ccccn3)no2)cn1,-11,nt,5,nt,-4,nt,nt
COC(=O)c1ccc(/C=N\N2CCN(c3ccccc3)CC2)cc1,-139,nt,-127,nt,-5,nt,nt
CCn1c(=O)cc(SCC(=O)NCCCN2CCN(c3ccccc3F)CC2)c2ccccc21,-14,18,-41,11,22*,11,27*
COc1ccc(NS(=O)(=O)c2cc(Br)cc3c2N(C(C)=O)CC3)cc1,31,nt,-30,nt,38*,nt,33*
COCCOC(=O)c1[nH]c2c(c1C)C(=O)CC(c1ccccc1)C2 (stereo not given),45,75*,78*,92*,84*,74*,56*
CC1(C)N=C(N)N=C(N)N1c1ccc(Oc2ccc(Cl)cc2)c(Cl)c1,2,nt,85*,nt,55*,nt,33*
COc1ccccc1-n1c(-c2ccccc2)c[nH]c1=S,-15,-3,-24,-4,0,-6,nt
Cc1nn(Cc2noc(C(=O)NC3CCC(C)CC3)n2)c(C)c1Br (stereo not given),-16,nt,16,nt,35*,nt,24*
O=C(Nc1nnc(SCc2cccnc2)s1)C1CC(=O)N(c2ccc(F)cc2)C1 (stereo not given),-14,nt,15,nt,-1,nt,nt
CN1c2cccc3cccc(c23)N(C)C1c1cccs1,-41,9,-1,0,24*,0,3
O=C(c1ccc(CS(=O)c2ccccc2Cl)o1)N1CCN(c2ccccc2)CC1 (stereo not given),53,nt,110*,nt,80*,nt,57*
